Results reported in PubChem BioAssay (NCI).
Compounds without any hit were thinned out: in the full panel of roughly 79,000, 15% have a hit. Values without a mark were called inactive. Activity calls are given as the source filed them. Cut-off read from the data, not from the text of the source: active = growth inhibition above about 70%; inactive = the rest.

Assay: NCI Yeast Anticancer Drug Screen. Data for the cln2 rad14 strain (AID 165);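 note: 0% = growth equal to vehicle treated cultures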
Settings: S. cerevisiae cln2 rad14 strain, at 50.0 µM, hits give high values
Procedure, shortened: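 Growth inhibition, relative to vehicle-treated controls, is the read-out. The test organism is a yeast strain with defined genetic alterations, cln2 rad14.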
In the case of S=c1[nH]nc(SCc2ccc(Cl)cc2Cl)c2[nH]cnc12, the growth inhibition is reported as -32.4%. For Cc1ccc(OS(=O)(=O)c2ccccc2)cc1, the growth inhibition was -42.6%. Compound O=C(/C=C/c1ccccc1)/C=N/N1C(=S)N(c2ccccc2)C(=Nc2ccccc2)C1=Nc1ccccc1 has a growth inhibition of -20.2%. For Cn1c(=O)c2[nH]c(CC3=CCCCC3)nc2n(C)c1=O, the growth inhibition was -8.35%. Compound [O-]c1c[n+](CCCC[n+]2cc([O-])on2)no1 has a growth inhibition of 3.55%. CCOP(=O)(OCC)/C(C#N)=C/c1ccc2ccccc2c1 showed a growth inhibition of -16.3%. With C=C(Cl)C(Cl)(CBr)CCC(Cl)C(C)C (configuration not stated) the growth inhibition was 73.7% (active). CCCNC(=O)Nc1ccc(OCC)cc1 showed a growth inhibition of -36.8%. In the case of Nc1nc(-c2ccccc2)[nH]c(=O)n1, the growth inhibition is reported as -62.8%. Work on O=[N+]([O-])c1ccc2c(c1)/C(=N/O)CCC2 yielded a growth inhibition of -86.4%. For CNC(=O)OCc1c(COC(=O)NC)c2n(c1C)CCS2(=O)=O, the growth inhibition was -9.95%. Compound Cc1nn(C(=O)c2ccc(Cl)cc2)c2c1C(c1ccccc1O)SC(N)=N2 (configuration not stated) has a growth inhibition of -1.45%. With CC(C)CCC[C@@H](C)[C@H]1CC[C@H]2[C@@H]3CC=C4C[C@@H]([n+]5ccccc5)CC[C@]4(C)[C@H]3CC[C@]12C the growth inhibition was 8.15%. In the case of Cc1ccc2nc(-c3ccc(CSC(=N)N)cc3)oc(=O)c2c1, the growth inhibition is reported as 20.9%. In the case of CC1=CCC(CC(=O)O)C1(C)C (configuration not stated), the growth inhibition is reported as 4.3%. CCCCc1c2c(nc3c1CCC/C3=C\c1ccccc1)C(=O)CCC2 showed a growth inhibition of 12.2%. In the case of O=CC1OC(c2ccccc2)OC1C1OC(c2ccccc2)OC1C=O (configuration not stated), the growth inhibition is reported as -22.6%. With CCC1(CC)C(=O)OC(=O)C1(CC)CC the growth inhibition was -8.2%. C=CC(=NC(C)C)N(C)c1ccccc1 gave a growth inhibition of -7.9%. ClC1=CC(Cl)=C2N=C(N3CCCC3)N=C3N=C(N4CCCC4)N=C1N32 showed a growth inhibition of -10.6%. In the case of COC(=O)/C(=N\NC(N)=O)C(C#N)c1ccccc1 (configuration not stated), the growth inhibition is reported as -29.9%. FC(F)/C=C\c1ccccc1 gave a growth inhibition of -19.8%.

Assay: NCI Yeast Anticancer Drug Screen. Data for the bub3 strain (AID 167)
Settings: S. cerevisiae bub3 mutant strain, at 50.0 µM, hits give high values
Procedure, shortened: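 Mutant yeast screening strain plus compound; vehicle-treated cultures serve as the 0% inhibition reference.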
In the case of c1cnc(NC(Nc2ncccn2)c2ccco2)nc1, the growth inhibition is reported as -12.2%. With O=C(NCCNC(=O)c1cccc([N+](=O)[O-])c1O)c1cccc([N+](=O)[O-])c1O the growth inhibition was -3.2%. With C[N+](C)(C)CC(=O)N/N=C(/C=C/c1ccccc1)CC1OC(=O)c2ccccc21 (configuration not stated) the growth inhibition was -7.5%. Work on C/C=C(/c1ccccc1)c1ccc(N(C)C)cc1 yielded a growth inhibition of 9.2%. With O=C(O)c1c[nH]c2cc(O)ccc2c1=O the growth inhibition was 15.3%. Compound O=C1CC(N2CCOCC2)c2ccccc21 (configuration not stated) has a growth inhibition of -14%. In the case of CCn1cnc2c(=O)n(C)c(=O)n(C)c21, the growth inhibition is reported as -0.55%. O=C(OC(=O)c1cccc(Br)c1)c1cccc(Br)c1 showed a growth inhibition of -5.7%. Compound N#CC12CCC(O)C(CC1)C2=O (configuration not stated) has a growth inhibition of -4.25%. With Cc1ccc2ccccc2[n+]1CC(=O)c1ccc2c(c1)OCO2 the growth inhibition was -10.7%. With CC(=O)Nc1ccc(Cc2[nH]c(=O)[nH]c(=O)c2Br)cc1 the growth inhibition was 1.05%. O=C(c1ccccc1Cl)c1ccc2ccccc2c1C(=O)O gave a growth inhibition of -10%. Work on O=C1CC2CC1C1C(=O)OC(=O)C21 (configuration not stated) yielded a growth inhibition of -6.9%. In the case of CCC(CC)C(=O)OC1CCCCC1C(C)C (configuration not stated), the growth inhibition is reported as 3.05%. Work on O=[N+]([O-])C1C2CCC(C2)C1c1ccccc1 (configuration not stated) yielded a growth inhibition of 14.9%. Compound CCC1=NS(=O)(=O)c2c(ncn2C)N1 has a growth inhibition of 0.15%. Compound O=C(O)C/C(=C\c1ccccc1)C(=O)O has a growth inhibition of -24.2%. In the case of CC(C)(C)c1ccc(Oc2nc(Oc3ccc(C(C)(C)C)cc3)nc(Oc3ccc(C(C)(C)C)cc3)n2)cc1, the growth inhibition is reported as -1.85%. With S=c1[nH]nc(SCc2ccc(Cl)cc2Cl)c2[nH]cnc12 the growth inhibition was -0.5%. For Cc1ccc(OS(=O)(=O)c2ccccc2)cc1, the growth inhibition was 35.2%. For O=C(/C=C/c1ccccc1)/C=N/N1C(=S)N(c2ccccc2)C(=Nc2ccccc2)C1=Nc1ccccc1, the growth inhibition was -20.1%. Cn1c(=O)c2[nH]c(CC3=CCCCC3)nc2n(C)c1=O gave a growth inhibition of 4.4%. Work on [O-]c1c[n+](CCCC[n+]2cc([O-])on2)no1 yielded a growth inhibition of -60.7%. Compound CCOP(=O)(OCC)/C(C#N)=C/c1ccc2ccccc2c1 has a growth inhibition of 5%. With C=C(Cl)C(Cl)(CBr)CCC(Cl)C(C)C (configuration not stated) the growth inhibition was 75.6% (active). With CCCNC(=O)Nc1ccc(OCC)cc1 the growth inhibition was 2.2%. Compound Nc1nc(-c2ccccc2)[nH]c(=O)n1 has a growth inhibition of -22.4%. Compound O=[N+]([O-])c1ccc2c(c1)/C(=N/O)CCC2 has a growth inhibition of -15.8%. In the case of CNC(=O)OCc1c(COC(=O)NC)c2n(c1C)CCS2(=O)=O, the growth inhibition is reported as 0.35%. Compound Cc1nn(C(=O)c2ccc(Cl)cc2)c2c1C(c1ccccc1O)SC(N)=N2 (configuration not stated) has a growth inhibition of -11.5%. Work on CC(C)CCC[C@@H](C)[C@H]1CC[C@H]2[C@@H]3CC=C4C[C@@H]([n+]5ccccc5)CC[C@]4(C)[C@H]3CC[C@]12C yielded a growth inhibition of -14.1%. For Cc1ccc2nc(-c3ccc(CSC(=N)N)cc3)oc(=O)c2c1, the growth inhibition was 19.1%. In the case of CC1=CCC(CC(=O)O)C1(C)C (configuration not stated), the growth inhibition is reported as 6.55%. Compound CCCCc1c2c(nc3c1CCC/C3=C\c1ccccc1)C(=O)CCC2 has a growth inhibition of 30.6%. In the case of O=CC1OC(c2ccccc2)OC1C1OC(c2ccccc2)OC1C=O (configuration not stated), the growth inhibition is reported as 17.9%. For CCC1(CC)C(=O)OC(=O)C1(CC)CC, the growth inhibition was -10.9%. Compound C=CC(=NC(C)C)N(C)c1ccccc1 has a growth inhibition of 26.5%. In the case of ClC1=CC(Cl)=C2N=C(N3CCCC3)N=C3N=C(N4CCCC4)N=C1N32, the growth inhibition is reported as 1.6%. Compound COC(=O)/C(=N\NC(N)=O)C(C#N)c1ccccc1 (configuration not stated) has a growth inhibition of 6.7%. In the case of FC(F)/C=C\c1ccccc1, the growth inhibition is reported as -16.9%.
